High-throughput results as filed in PubChem.
Methyltransferases: Primary Screen for Target Class Profiling of Small Molecule Inhibitors of Methyltransferases. purified enzyme, MTase-Glo SAH luminescence; hits give low values. calls only at 40 µM. 25,000 tested, 3.9% active; call rule not given here
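Each enzyme was assayed with SAM and its substrate. SAH formation detected by MTase-Glo luminescence; single-point 40 uM screen[…].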
MTase-Glo ctr: counter-screen for methyltransferase inhibitors: coupling enzymes without methyltransferase; shares compounds with Methyltransferases; Potency, µM (top dose mostly 57.3 µM), hits mostly inhibitors; 180 tested, 6% active; MTase-Glo coupled enzymes, SAH conversion luminescence, no MTase; active means well fitted inhibition curve with a large enough effect
Of the large screens only hits and unclear results are named; the others gave an inactive call (follow-up assays come after a bar, where shown). Shown is part of a subset that was picked to be rich in hits.

CC(C)OCCCn1c(=O)c2ccccc2n2c(=O)n(Cc3cccc(Cl)c3)nc12	none
Cc1ccc(NC(=O)N2CCCN(CCn3nc4n(c3=O)CCCC4)CC2)cc1F	none
CC(=O)N1CCN(C(=O)Cc2ccc(Nc3ncc(F)c(Nc4ccc(C(=O)Nc5ccccc5Cl)cc4)n3)cc2)CC1	none
COc1ccc(-c2nnn3c2nc(NCc2ccccc2Cl)c2ccccc23)cc1	none
Oc1ccc(NCCN2CCCC2)cc1	Methyltransferases active | MTase-Glo ctr inactive
COc1ccc(OC)c2c1cc1n2CC(C)(C(=O)NC2CCCC2)N(Cc2cccnc2)C1=O (stereo not drawn)	none
CCCSCCCN1C(=O)c2cc3occc3n2CC1(C)C(=O)NC1CCCCCC1 (stereo not drawn)	none
COc1ccc(NC(=O)COc2ccc(NC(=O)C3CC3)cn2)cc1	none
C/C=C/C1=CC2=C(CO1)C(=O)[C@](C)(O)[C@H](OC(=O)c1c(O)cc(OC)c(O)c1C)C2	none
CC(C)=CCC[C@](C)(O[C@@H]1O[C@H](CO)[C@@H](O)[C@H](O)[C@H]1O)[C@H]1CC[C@]2(C)[C@@H]1[C@H](O)CC1[C@@]3(C)CC[C@H](O)C(C)(C)C3[C@@H](O[C@@H]3O[C@H](CO)[C@@H](O)[C@H](O)[C@H]3O[C@@H]3O[C@@H](C)[C@H](O)[C@@H](O)[C@H]3O)C[C@]12C (stereo partly drawn)	none
COc1ccc(OC)c(CN2CCNc3cc(-c4ccnc(C)c4)ncc3C2)c1	Methyltransferases active | MTase-Glo ctr inactive
CCc1ccc(CN2C(=O)c3sccc3-n3cccc3C2C(=O)NC2CCCCCC2)cc1 (stereo not drawn)	none
CCC(CC)C(=O)N1CC[C@@H]2COCCN(Cc3cccnc3)[C@@H]2C1	none
COc1cccc(N2C(=O)NC(=NC3CCCCC3)C23CCCN(CC2CCCCC2)C3)c1 (stereo not drawn)	Methyltransferases active | MTase-Glo ctr inactive
Cn1cc2c3c(cccc31)CN(C(=O)c1ccccc1F)CC2	Methyltransferases active | MTase-Glo ctr inactive
Cc1coc2c1C(=O)C(=O)c1c-2ccc2c(C)cccc12	none
CN1CCC(N2CC[C@H](c3nc4ccc(C(F)(F)F)cc4[nH]3)C2)CC1	Methyltransferases active | MTase-Glo ctr inactive
O=C(c1ccccc1F)N1CCn2ncc(C(=O)N3CCOCC3)c2C1	none
Cc1ccccc1CN1C(=O)c2cc3occc3n2CC1(C)C(=O)NC1CCCC(C)C1C (stereo not drawn)	none
Cc1onc(-c2c(F)cccc2Cl)c1C(=O)N[C@@H]1C(=O)N2[C@@H]1SC(C)(C)[C@@H]2C(=O)O	none
CN1CCC(N2CC[C@H](c3nc4ccccc4[nH]3)C2)CC1	Methyltransferases active | MTase-Glo ctr inactive
CCCCNc1ncc2c(-c3ccc(CN4CCN(C)CC4)cc3)cn(C3CCC(O)CC3)c2n1 (stereo not drawn)	none
CCn1c(=O)c(-c2ccc(-c3cncs3)cc2Cl)cc2cnc(Nc3ccc(N4CCN(C)CC4)cc3)nc21	none
O=C(NNc1nc2cc(F)ccc2n2cccc12)c1cnccn1	none
Cn1nc(C(=O)N2CCOc3ccc(CCC(N)=O)cc3C2)c2ccccc21	none
CC1(O)CCCC2(C)C1CCC13CC(CO)C(CCC12)C3 (stereo not drawn)	none
CCc1nc(-c2cccc(C)c2)c(-c2ccnc(NC(=O)c3ccccc3)c2)s1	none
CCN(CC)CCCNC(=O)c1cc2n(n1)CC(C)(C(=O)NC1CCCC1)N(C)C2=O (stereo not drawn)	none
O=C(O)c1cccnc1Nc1cccc(C(F)(F)F)c1	none
COc1ccc(-c2[nH]ncc2CN2CC[C@H]3CC[C@@H](C2)N3)cc1	Methyltransferases active | MTase-Glo ctr inactive
CCOCCCNC(=O)CCc1nnc2n(Cc3ccc(F)cc3)c(=O)c3ccccc3n12	none
CCCCN1C(=O)c2cc(C(=O)Nc3cccc(OC)c3)nn2CC1(C)C(=O)NC1CCCC1 (stereo not drawn)	none
CCCn1c(=O)c2ccccc2n2c(SCC(=O)Nc3ccccc3OC)nnc12	none
CCn1cc(CN2CCCC23CCN(c2cc(C)nc4ccccc24)CC3)c(C)n1	Methyltransferases active | MTase-Glo ctr inactive
CCCN1C(=O)c2cc(C(=O)NCCc3ccc(OC)c(OC)c3)nn2CC1(C)C(=O)NC1CCCC1 (stereo not drawn)	none
Cc1ccccc1CNC(=O)c1ncn2c1C(=O)N(C1CC1)C(C)(C(=O)NCc1ccc(F)cc1)C2 (stereo not drawn)	none
FC(F)(F)c1ccnc(N2CC[C@H](c3nnc(-c4ccncc4)o3)C2)n1	Methyltransferases active | MTase-Glo ctr inactive
Cc1ccc(Cn2c(=O)c3ccccc3n3c(CCC(=O)N4CCN(C5CCCCC5)CC4)nnc23)cc1	none
CCOC(=O)c1ccc(Nc2ncnc3ccc(Br)cc23)cc1	none
Cc1cc(C(=O)N2CCCC(n3c(C)cnc3C3CCC3)C2)nn1C (stereo not drawn)	none
CC1(C(=O)NC2CCCCCC2)Cn2c(cc3sccc32)C(=O)N1CCc1ccccc1 (stereo not drawn)	none
COc1ccc(Cl)cc1S(=O)(=O)Nc1ccc2[nH]c(=O)[nH]c2c1	none
